Reference: publication PMC4336329 (PLoS ONE, 2015)
Among all 310,000 compounds or so, about 14,000 (4.5%) showed an effect of 50% or more. The effect is printed as a negative number. What follows is part of a selection rich in strong results, with near analogues and random picks from the rest.

Molecular target: human ether-à-go-go-related gene (hERG) potassium channel (human, UniProt Q12809)
Assay: primary screen, population patch clamp on CHO cells stably expressing hERG; higher = less effect of the substance
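Also: peak tail current of the secondary pulse compared with the same well before compound.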

human ether-à-go-go-related gene (hERG) potassium channel, sequence (Q12809 whole entry, looked up): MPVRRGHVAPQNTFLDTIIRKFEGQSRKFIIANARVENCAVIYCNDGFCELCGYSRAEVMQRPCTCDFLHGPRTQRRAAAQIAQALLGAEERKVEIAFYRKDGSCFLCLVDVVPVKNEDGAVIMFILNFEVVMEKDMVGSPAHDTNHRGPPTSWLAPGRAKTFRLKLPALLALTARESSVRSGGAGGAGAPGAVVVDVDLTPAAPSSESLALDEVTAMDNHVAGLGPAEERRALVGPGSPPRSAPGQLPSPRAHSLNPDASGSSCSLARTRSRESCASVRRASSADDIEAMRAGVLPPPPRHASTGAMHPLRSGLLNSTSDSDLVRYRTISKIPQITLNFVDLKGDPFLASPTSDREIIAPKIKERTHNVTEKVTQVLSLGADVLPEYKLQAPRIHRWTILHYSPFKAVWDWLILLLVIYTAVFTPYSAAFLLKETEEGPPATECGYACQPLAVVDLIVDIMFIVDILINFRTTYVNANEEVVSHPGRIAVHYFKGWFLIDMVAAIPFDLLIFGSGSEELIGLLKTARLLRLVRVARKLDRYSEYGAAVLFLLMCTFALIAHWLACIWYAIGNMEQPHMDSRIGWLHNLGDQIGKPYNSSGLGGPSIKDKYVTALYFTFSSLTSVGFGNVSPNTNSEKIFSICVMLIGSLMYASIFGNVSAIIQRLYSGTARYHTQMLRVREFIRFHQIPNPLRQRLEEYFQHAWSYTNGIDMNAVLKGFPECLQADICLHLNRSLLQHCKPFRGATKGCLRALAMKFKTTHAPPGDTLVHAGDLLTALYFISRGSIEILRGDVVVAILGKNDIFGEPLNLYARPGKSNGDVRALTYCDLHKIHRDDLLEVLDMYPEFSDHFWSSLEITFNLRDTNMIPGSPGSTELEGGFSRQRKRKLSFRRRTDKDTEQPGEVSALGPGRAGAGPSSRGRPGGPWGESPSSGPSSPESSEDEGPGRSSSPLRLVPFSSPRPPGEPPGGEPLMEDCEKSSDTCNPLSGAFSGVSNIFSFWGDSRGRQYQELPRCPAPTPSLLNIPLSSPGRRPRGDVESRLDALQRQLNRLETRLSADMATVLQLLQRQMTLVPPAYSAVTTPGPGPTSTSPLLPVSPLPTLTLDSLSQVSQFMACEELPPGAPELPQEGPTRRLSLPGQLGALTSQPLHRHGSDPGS

SMILES	hERG current change (%, negative = inhibition) at 10uM [%]
CC(C)(C)c1nc(N)nc(=O)[nH]1	-1.18
CSc1ccc(CNC(=O)c2ccc(NC(=O)C3=CSCCO3)cc2)cc1	28.4
COc1ccc(NC(=O)CN2CCN(c3ccccn3)CC2)cc1Cl	-17.4
N#Cc1cn(-c2ccccc2)nc1-c1ccc2c(c1)OCCO2	11.8
Cc1cccc(C(=O)NNC(=O)c2csc(N3CCOCC3)n2)c1C	-9.89
CSc1cccc(N2CC(C(=O)N(Cc3nnc(-c4ccccc4Cl)o3)C3CC3)CC2=O)c1 (stereo not drawn)	-55.5
COc1ccc(NC(=O)COC(=O)CCNS(=O)(=O)c2ccc(Cl)cc2)cc1	-23.2
Cn1c(=O)c(C(=O)CN2CCN(Cc3ccc4c(c3)OCO4)CC2)c(N)n(Cc2ccccc2)c1=O	-66.8
CCN1CCN(c2ccc(S(=O)(=O)N3CCCCC3)cc2NC(=O)Cc2c(Cl)cccc2Cl)CC1	-38.6
CCOc1[nH]n(-c2ccccc2)c(=O)c1C=Nc1ccccc1	-2.58
CCOc1ccccc1C(=O)NC1CC2CCCC(C1)N2C1CC1 (stereo not drawn)	-19
CN(CC(CC(=O)Nc1nncs1)c1ccccc1)S(=O)(=O)c1ccccc1 (stereo not drawn)	-14.2
CCOC(=O)c1ccc(NC(=O)N2CCN(Cc3ccccc3)CC2)cc1	-11.1
CCCCCCCCS(=O)C1CS(=O)(=O)CC1O (stereo not drawn)	5.75
Cn1c(=O)[nH]c(=O)c2c1nc(SCCO)n2CCCc1ccccc1	-4.68
COc1ccc(CCNC(=O)C2CCN(S(=O)(=O)c3ccc4nc5c(c(C(=O)O)c4c3)CCCC5)CC2)cc1OC	1.65
CCN1CCN(c2nnc(-c3ccccc3)c3ccccc23)CC1	-36.8
COc1cc(OC)cc(-c2c(-c3ccc(F)cc3)c3cc(-c4ccc5cc[nH]c5c4)ccc3n2C)c1	14.2
COc1ccc(/C=C(\NC(=O)/C=C/c2ccco2)C(=O)NCCc2nc3ccccc3[nH]2)cc1	-56.6
O=c1cc(-c2ccc(O)c(O)c2)oc2cc(O)c(C3OC(CO)C(O)C(O)C3O)c(O)c12 (stereo not drawn)	3.72
CCN(CC(=O)NC(=O)NCc1ccccc1)Cc1nc2ccccc2c(=O)[nH]1	-12.9
Cc1cccnc1NC(=O)CN1C(=O)NC(C)(c2ccc3ccccc3c2)C1=O (stereo not drawn)	-14
Cc1ccc(-c2nc(N)sc2C)cc1	-16.9

SMILES	hERG current change (%, negative = inhibition) at 10uM [%]
C#CCOCCOCCOCCNc1nc(N2CCN(C(=O)Cn3cc(CCO)nn3)CC2)nc(N2CCN(C(=O)[C@H]([C@@H](C)O)n3cc(CCCC[NH3+])nn3)CC2)n1.[Cl-]	12.3
O=C1OC(CC(=O)N(Cc2nnc(-c3ccccc3Cl)o2)C2CC2)c2ccccc21 (stereo not drawn)	-40.3
O=C(CN1CCN(C(=O)c2ccco2)CC1)Nc1ccccc1	-13.9
CCn1c(CCNC(=O)c2cccs2)nnc1SCC(=O)NC1CCCCC1	0.651
COc1cccc(-c2ccc(NC(=O)C3CCCN(Cc4cnn(C(C)C)c4)C3)cc2)c1 (stereo not drawn)	-79.7
Cn1c(=O)cc(SCC(=O)NCC2CCCO2)c2ccc(Cl)cc21 (stereo not drawn)	-7.37
CCOC(=O)N1CCN(C(=O)CN(Cc2ccc(Cl)cc2)S(=O)(=O)c2ccc(C)cc2)CC1	-42.8
CC1(C)CC(=O)C=C(NCCN2CCNCC2)C1	-2.18
OCC1(Cc2ccccc2)CCN(Cc2ccc(C(F)(F)F)cc2)CC1	-72.9
O=C(NC(Cc1ccccc1)C(=O)O)/C(=C/c1ccc([N+](=O)[O-])cc1)NC(=O)c1ccc(Br)o1 (stereo not drawn)	11.5
Cn1c(CC(=O)Nc2ccccc2F)nnc1SCC(=O)Nc1nccs1	18.6
CC1CCCCN1S(=O)(=O)c1ccc2[nH]c(=O)cc(C(=O)NCCCN3CCCCCC3)c2c1 (stereo not drawn)	17
CCN1CCCC1CNCc1cccc(OC)c1OCc1ccccc1F.Cl (stereo not drawn)	-54.4
Cc1ccccc1S(=O)(=O)Cc1ccc(C(=O)NCCN2CCCCC2C)o1 (stereo not drawn)	-39.3
CCn1nc(C(=O)NNC(=O)CCOc2cc(C)ccc2C)c2ccccc2c1=O	-77.6
COc1ccccc1NC(=O)CN1CCN(CC(=O)Nc2ccc(F)cc2)CC1	-79.2
Cc1ccc(NC(=O)C[n+]2cc(-c3ccc(C)cc3)n3c2CCC3)cc1.[Cl-]	-70
N=c1c(C(=O)NCc2ccccc2)cc2c(=O)n3ccccc3nc2n1CCCN1CCOCC1	-78.6
CCOc1cc(C2Nc3ccccc3C(=O)N2c2ccccc2)ccc1O (stereo not drawn)	4.38
N=c1c(C(=O)NCc2ccc(F)cc2)cc2c(=O)n3ccccc3nc2n1CCCN1CCOCC1	-83
CCOc1ccc(C(=O)Nc2ccc(CN3CCOCC3)cc2)cc1Cl	-56
CC1(OC(=O)C2CCCC2)C(=O)C=C2C=C(c3ccsc3)N(C3CCCC3)C=C2C1=O (stereo not drawn)	-64.7
CSc1ccc(CCNC(=O)c2cc(-c3ccccc3)c(N3CCOCC3)s2)cc1	-1.02

SMILES	hERG current change (%, negative = inhibition) at 10uM [%]
COc1ccc(C(=O)C2CCCN(Cc3cccc(C)n3)C2)c(OC)c1 (stereo not drawn)	-76.2
CC(=O)N1CCN(c2ccc(NC(=O)c3ccc(C)cc3)cc2)CC1	5.89
CCOC(=O)COc1ccc(Oc2nc(C)cc(OC)n2)nn1	-7.8
COCCCN=Cc1c(C)[nH]n(-c2ccc(Br)cc2Br)c1=O	20.4
Cc1oc(-c2cc(F)ccc2F)nc1CN1CCCN(C(=O)c2ccco2)CC1	-36.6
O=C1NC(c2ccccc2)=C(c2ccc3ccccc3n2)C(c2ccccc2)N1 (stereo not drawn)	6.13
Cc1ccc(NC(=S)NNC(=O)c2ccc(N3CCOCC3)c([N+](=O)[O-])c2)cc1Cl	6.24
C/C(=N\NC(=O)Cn1nc(C)cc1C)c1ccc([N+](=O)[O-])cc1	-17.6
CCOC(=O)C(CC)(CCC(=O)O)c1csc(Nc2ccc(C)cc2)n1 (stereo not drawn)	16.5
O=C(c1ccco1)N1CCN=C1SCc1cccc(F)c1	-6.98
Clc1ccc2nc(-c3ccc(Br)s3)cn2c1	8.14
COc1ccc(COc2ccc3ccc(=O)oc3c2)cc1	9.33
CC(=O)c1ccc(OCCCC(=O)N2CCN(S(=O)(=O)c3cc(C)ccc3C)CC2)cc1	-37.1
COc1ccc(CNC(=O)CCCn2ncn3c(cc4occc43)c2=O)cc1	-22.4
Br.COc1ccc(OCC(=O)NN2Cc3ccccc3C2=N)cc1	-18.1
O=C(Nc1cc(C(F)(F)F)ccc1Cl)C(NCc1ccccc1)c1ccccc1 (stereo not drawn)	2.13
O=C(CSc1nnc(-c2cccnc2)n1Cc1ccco1)Nc1nc(-c2ccc(F)cc2)cs1	-70.6
O=c1cc(Nc2ccc3c(c2)OCCO3)[nH]c(=O)n1-c1ccc(Br)cc1	14.3
CCCCSc1nnc(-c2ccc(C)cc2)n1C	-33.7
Nc1nc(COC(=O)CCC(=O)c2ccc(Cl)cc2)nc(Nc2ccccc2)n1	6.39
Cc1ccc(/C(O)=C2/C(=O)C(=O)N(CCN3CCOCC3)C2c2cccs2)cc1 (stereo not drawn)	8.67
O=C(c1ccc2nc3ccccc3c(=O)n2c1)N1CCN(Cc2ccc3c(c2)OCO3)CC1	-60.9
CC1(c2nnc(-c3cccc(Cl)c3)o2)CC(c2ccc(F)cc2)=NO1 (stereo not drawn)	-8.47

SMILES	hERG current change (%, negative = inhibition) at 10uM [%]
CN(C)CC/C=C1/c2ccccc2Sc2ccc(Cl)cc21	-8.11
CC(=O)Nc1ccccc1OCCOc1ccc(Br)cc1	-1.67
O=C(CSc1nnc(CNC(=O)c2cccs2)o1)Nc1cccc(F)c1	4.85
O=C(O)c1nn(-c2cccc(Cl)c2)c(=O)cc1O	4.44
COc1ccc(OC)c(NC(=O)c2cc3ccccc3cc2OC)c1	2.44
O=C(c1ccco1)N1CCN(CC(=O)N2CCCc3c2c(=O)oc2ccc(O)cc32)CC1	-5.14
Cc1ccc(NC(=O)CSc2nnc(-c3cccnc3)n2CCN2CCCCC2)cc1	-69
O=C(Cn1nc(Cc2cccnc2)c2ccccc2c1=O)N1CCN(c2ccccn2)CC1	-23.1
Cc1ccc(NC(=O)CCC(=O)Nc2ccc(C)cc2)cc1	12.2
Cc1cc(N2CCN(C)CC2)ccc1NC(=O)c1ccc(-c2ccc(Cl)cc2)o1	-80
COc1ccc(OC)c(/C=C/C(=O)OCC(=O)NC2CCCCCCC2)c1	-4.68
CCCCC(NC(=O)Cc1c(C)c2cc3c(-c4ccccc4)coc3c(C)c2oc1=O)C(=O)O (stereo not drawn)	13.2
COc1ccc(/C=C(/NC(=O)c2ccco2)C(=O)Nc2ccc(C(=O)O)cc2)cc1	9.11
COc1cc(OC)cc(C(=O)Nc2ccc3nc4n(c(=O)c3c2)CCCC4)c1	11.2
CCOC(=O)C1(Cc2ccccc2)CCCN(C(=O)C=C(C)C)C1 (stereo not drawn)	13.2
Cc1ccccc1OCCN1CCCC1	7.01
Cc1cc(C)n2cc(CSc3nc4cc(Cl)ccc4o3)nc2n1	-68.1
Cc1ccc(S(=O)(=O)N(C)C)cc1NC(=O)C(C)N(C)Cc1sccc1C (stereo not drawn)	-16.1
CCC(=O)c1ccc(OCC(=O)Nc2cc(S(=O)(=O)N3CCCCC3)ccc2OC)cc1	-19.8
CN(Cc1ccon1)C(=O)CCc1nnc(Cc2ccc(-c3ccccc3)cc2)o1	-20
COc1ccc(-c2nc(CS(=O)CC(=O)NC3CCC(C)CC3)c(C)o2)cc1OC (stereo not drawn)	-34.6
